From PubChem
The list is not random: actives were taken first. Their share in the collection is about 19%.
TGFb inhibitor: inhibitors of TGF-b signaling; HepG2 CAGA-GFP TGF-b/SMAD3 reporter, GFP fluorescence, 18 h; TGF-beta stimulated, 500 pg/mL final; Potency, µM (titrated, usually from 46.1 µM), usual class: inhibitors; hit rate 1.2% among 410,000; note: nearly all actives have a fitted effect of over 65% in size
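Per well, imaged GFP fluorescence of HEPG2 CAGA-GFP cells gives the signal; cells get compound, then TGF-beta (500 pg/mL final), 18 h at 37 degrees C; %Activity versus -TGF-beta and +DMSO controls.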
TDP1 cell noCPT: qHTS for Inhibitors of human tyrosyl-DNA phosphodiesterase 1 (TDP1): qHTS in cells in absence of CPT | DT40 Tdp1-/- hTDP1 cells, no CPT, ATP luminescence, 48 h | Potency, µM (doses to about 46.2 µM), hits mostly inhibitors | hit rate 15% among 420,000 | AID 686978, 2013; note: nearly all actives have a fitted effect of over 55% in size
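Readout: luminescence from CellTiter-Glo after 30 min in the dark at RT. Cells: DT40 Tdp1-/- with stable hTDP1, 400/well. Exposure: compounds alone, ≥48 hr, 37 °C.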
S-ASM inh: blocks human secretory acid sphingomyelinase; P17405; placental ASM, HMU-PC fluorogenic substrate, 60 min; Potency, µM (doses to about 57.5 µM), most hits filed as inhibitors; hit rate 0.006% among 340,000
Target sequence (P17405 47-631 limits assumed): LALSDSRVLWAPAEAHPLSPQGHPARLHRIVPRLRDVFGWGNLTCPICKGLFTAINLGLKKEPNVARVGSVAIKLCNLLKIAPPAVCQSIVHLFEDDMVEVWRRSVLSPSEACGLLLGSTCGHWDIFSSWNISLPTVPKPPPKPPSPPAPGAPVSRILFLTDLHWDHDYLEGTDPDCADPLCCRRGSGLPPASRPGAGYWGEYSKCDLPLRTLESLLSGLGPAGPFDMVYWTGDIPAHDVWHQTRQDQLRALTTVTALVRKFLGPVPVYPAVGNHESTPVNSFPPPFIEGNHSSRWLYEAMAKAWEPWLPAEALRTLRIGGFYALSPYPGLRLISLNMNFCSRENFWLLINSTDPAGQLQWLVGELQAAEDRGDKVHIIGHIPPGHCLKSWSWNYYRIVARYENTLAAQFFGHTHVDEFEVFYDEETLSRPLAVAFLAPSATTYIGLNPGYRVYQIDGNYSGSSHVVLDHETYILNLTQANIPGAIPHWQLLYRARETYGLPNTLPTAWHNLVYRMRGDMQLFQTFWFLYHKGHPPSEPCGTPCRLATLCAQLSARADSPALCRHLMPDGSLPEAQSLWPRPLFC
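Fluorescence read-out (Ex 386 nm, Em 447 nm) after stopping the reaction at pH 10. Enzyme: ASM from human placenta; substrate HMU-PC0, 9 uM final; 60 min, 37 °C. Compound preincubation 10 min, ambient temperature.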
IL-1B inflam inh: inflammasome signaling inhibition, IL-1 beta readout. activity change, % at 57.5 µM. THP-1 LPS/ATP IL-1B secretion, AlphaLISA, 16 h; stronger effect = lower value. AID 743279. hit rate 4.7% among 360,000; in the data active = activity change below about -50%; inconclusive = mostly about -30% to -49%
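THP-1 cells pretreated 1 hr with compounds (up to 57.5 uM final), then stimulated with LPS (250 ng/mL final) plus ATP (1.25 mM final); secreted IL-1B measured by AlphaLISA after 16 hr, decreased signal indicating inhibition.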
HepG2 tox: kills HepG2 cells in TGF-b inhibitor counter-screen. HepG2 CAGA-GFP viability, ATP luminescence, 18 h. Potency, µM (series often up to 46.1 µM), usual class: cytotoxic. hit rate 0.76% among 410,000. AID 588856
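CellTiter-Glo luminescence gave cytotoxicity after 18 hours at 37 degrees C. The cells were HepG2 CAGA-GFP in 1% FBS DMEM, stimulated with 500 pg/mL TGF-beta after compound addition. %Activity was normalised to no-cell wells (complete cell-killing) and DMSO (no toxicity), and curves were fitted and classified.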
DT40 TDP1 CPT: DT40-hTDP1 cell growth loss with CPT; chicken DT40 Tdp1-/-;hTDP1 cells + 20 nM CPT, ATP luminescence, 48 h; Potency, µM (doses to about 46.2 µM), actives largely listed as inhibitors; hit rate 12% among 420,000; AID 686979; note: nearly all actives have a fitted effect of over 55% in size
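Chicken DT40 Tdp1-/- cells stably complemented with human TDP1 were seeded at 400 cells/well in medium containing 20 nM camptothecin, exposed to pin-transferred compounds, and grown at 37 °C for at least 48 hr. Viability was read as ATP luminescence.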
Numbers stand for hits; ! = not active in a repeat; [ ] = dose if it differs, or a comment. Unless noted, calls come from the whole dose curve; as a rule, active = well fitted curve in the direction sought with a large enough effect; inconclusive = small, poorly fitted or top-dose-only effect, or another doubt; inactive = no such curve, though single readings can be large; an effect the other way counts as inactive or inconclusive.

`CC[C@H](C)[C@H](NC(=O)[C@@H]1CCCN1C(=O)[C@H](CCC(=O)O)NC(=O)[C@@H](NC(=O)[C@H](Cc1ccccc1)NC(=O)[C@@H]1CCCN1C(=O)[C@@H](N)Cc1ccc(O)cc1)C(C)C)C(=O)O` gave TDP1 cell noCPT inactive[4.12 µM] and DT40 TDP1 CPT inactive[4.12 µM].
Screening COC(=O)C1=C(c2ccc(S(C)(=O)=O)cc2)C[C@@H]2CC[C@H]1N2C(=O)NC(C)C returned TGFb inhibitor inactive, TDP1 cell noCPT inactive, S-ASM inh inactive, IL-1B inflam inh inactive, HepG2 tox inactive and DT40 TDP1 CPT inactive.
For Cc1nccc2c1[nH]c1ccc(Br)cc12 the results were TGFb inhibitor inactive, TDP1 cell noCPT 23µM, S-ASM inh inactive, IL-1B inflam inh inactive, HepG2 tox inactive and DT40 TDP1 CPT inconclusive.
For Cc1cccn2c(=O)c3c(nc12)N1CCC(Cc2ccccc2)CC1C1(C3)C(=O)N(C)C(=O)N(C)C1=O (stereo unspecified) the results were TGFb inhibitor inactive, TDP1 cell noCPT inconclusive, S-ASM inh inactive, IL-1B inflam inh inactive, HepG2 tox inactive and DT40 TDP1 CPT 18µM.
C=C1C2CC[C@@]3(C)C(c4ccoc4)OC(=O)C[C@@]13OC1CC(=O)C(C)(C)C(C(OC(C)=O)C(=O)OC)[C@@]12C (stereo partly specified) was read as TDP1 cell noCPT inactive and DT40 TDP1 CPT inconclusive.
CSc1ncc(C(=O)Nc2ccc(Cl)cc2C(=O)c2ccccc2)c(C)n1 was read as TGFb inhibitor inactive, TDP1 cell noCPT inconclusive, HepG2 tox inactive and DT40 TDP1 CPT inconclusive.
Screening O=C(Nc1ccc(Br)cc1)c1ccc(F)c(S(=O)(=O)N2CCCc3ccccc32)c1 returned TGFb inhibitor inconclusive, TDP1 cell noCPT 8.2µM, HepG2 tox inactive and DT40 TDP1 CPT 12µM.
Cc1ccc2c(c1)C1CN(C)CCC1N2C(=O)Nc1cccc(Cl)c1 (stereo unspecified) was read as TGFb inhibitor inactive, TDP1 cell noCPT 23µM, S-ASM inh inactive, IL-1B inflam inh -53, HepG2 tox inactive and DT40 TDP1 CPT inconclusive.
Screening N#Cc1cc([N+](=O)[O-])ccc1NC(=O)c1cccn(Cc2cccc(F)c2)c1=O returned TGFb inhibitor inactive, TDP1 cell noCPT inactive, HepG2 tox inactive and DT40 TDP1 CPT inactive.
O=C(c1cnccn1)N1CCC2(CC1)CN(Cc1ccncc1)C2 was read as TDP1 cell noCPT inactive and DT40 TDP1 CPT inactive.
NCC(=O)c1ccc(Cl)c(Cl)c1 was read as TGFb inhibitor inconclusive, TDP1 cell noCPT inconclusive, HepG2 tox inactive and DT40 TDP1 CPT inconclusive.
Screening CNC(=O)Oc1ccc2c(c1)C1(C)CCN(C)C1N2C (stereo unspecified) returned TDP1 cell noCPT 30µM and DT40 TDP1 CPT 24µM.
Screening Cn1cc(C(=O)NCc2ccccc2)c2ccccc21 returned TGFb inhibitor inactive, TDP1 cell noCPT inactive, S-ASM inh inactive, IL-1B inflam inh inactive, HepG2 tox inactive and DT40 TDP1 CPT inconclusive.
Cc1ccc2c(c1)C=CC(C#N)N2C(=O)Oc1ccccc1 (stereo unspecified) was read as TGFb inhibitor inactive, TDP1 cell noCPT 16µM, IL-1B inflam inh inconclusive, HepG2 tox inactive and DT40 TDP1 CPT 18µM.
`Oc1ccc2c3c1O[C@H]1[C@@H](O)C=C[C@H]4[C@H](C2)NCC[C@@]341` gave TDP1 cell noCPT inactive and DT40 TDP1 CPT inactive.
O=c1[nH]c(=O)n(Cl)c(=O)n1Cl was read as TDP1 cell noCPT inactive and DT40 TDP1 CPT inactive.
`O=P(O)(O)COc1ccccc1O` gave TGFb inhibitor inactive, TDP1 cell noCPT inactive, S-ASM inh inconclusive, IL-1B inflam inh inactive, HepG2 tox inactive and DT40 TDP1 CPT inactive.
Screening COC(=O)c1ccccc1NC(=O)c1cccn(Cc2cccc(Cl)c2)c1=O returned TGFb inhibitor inconclusive, TDP1 cell noCPT 18.4µM, HepG2 tox inactive and DT40 TDP1 CPT inconclusive.
For Cc1nc2ccc(NC(=O)C3COc4ccccc4O3)cc2s1 (stereo unspecified) the results were TGFb inhibitor inactive, TDP1 cell noCPT inconclusive, S-ASM inh inactive, IL-1B inflam inh inactive, HepG2 tox inactive and DT40 TDP1 CPT inconclusive.
CCCCCCC(=O)N/N=C/c1c(O)n(CCc2ccccc2)c(=O)[nH]c1=O was read as TGFb inhibitor inactive, TDP1 cell noCPT 18µM, S-ASM inh inactive, IL-1B inflam inh inactive, HepG2 tox inactive and DT40 TDP1 CPT inconclusive.
Oc1ccc2c3c1O[C@H]1c4c(c5ccccc5n4Cc4ccccc4)C[C@@]4(O)C(C2)N(CC2CC2)CC[C@]314 was read as TDP1 cell noCPT 3.7µM and DT40 TDP1 CPT 5.2µM.
For O=C(Nc1ccccc1C(F)(F)F)c1cccn(Cc2ccccc2)c1=O the results were TGFb inhibitor inactive, TDP1 cell noCPT 18.4µM, HepG2 tox inactive and DT40 TDP1 CPT inconclusive.
For Cc1ccccc1-n1c(/C=C/c2ccccc2F)nc2ccccc2c1=O the results were TDP1 cell noCPT 8.2µM, HepG2 tox inactive and DT40 TDP1 CPT 20.6µM.
Clc1ccc(CNCCc2ccc3c(c2)OCO3)cc1 was read as TGFb inhibitor inactive, TDP1 cell noCPT inactive, S-ASM inh inactive, IL-1B inflam inh -84, HepG2 tox inactive and DT40 TDP1 CPT inactive.
Cc1ccc(S(=O)(=O)N2CCC(=O)N(CCOC(=O)Nc3cccc(Cl)c3)CC2)cc1 was read as TGFb inhibitor inconclusive, TDP1 cell noCPT 21µM, S-ASM inh inactive, IL-1B inflam inh inactive, HepG2 tox inactive and DT40 TDP1 CPT 12µM.
For O[C@@H](Cc1ccncc1)C(Cl)(Cl)Cl the results were TDP1 cell noCPT inactive and DT40 TDP1 CPT inactive.
`Cc1ccccc1NS(=O)(=O)c1ccc(OCC(=O)N2CCN(C)CC2)cc1` gave TGFb inhibitor inactive, TDP1 cell noCPT inactive, S-ASM inh inactive, IL-1B inflam inh inactive, HepG2 tox inactive and DT40 TDP1 CPT inactive.
Screening O=C(c1ccccc1F)c1cn(Cc2ccc(F)cc2)c2ccccc12 returned TGFb inhibitor inconclusive, TDP1 cell noCPT inconclusive, S-ASM inh inactive, IL-1B inflam inh inconclusive, HepG2 tox inactive and DT40 TDP1 CPT 16.4µM.
`CCOC(=O)Nc1ccc(NCc2ccc(F)cc2)nc1N` gave TGFb inhibitor inactive, TDP1 cell noCPT 16µM!, S-ASM inh inactive, IL-1B inflam inh inactive, HepG2 tox inactive and DT40 TDP1 CPT inconclusive.
